The campaign covered roughly 310,000 compounds. About 14,000 (4.5%) showed an effect of 50% or more. Effects have a minus sign here. The sample as a whole holds a higher share of strong results than the screen did.
Biological target: human ether-à-go-go-related gene (hERG) potassium channel (human, UniProt Q12809)
Test: primary screen, population patch clamp on CHO cells stably expressing hERG; higher = less effect of the substance
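Also: peak tail current of the secondary pulse compared with the same well before compound.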

Chain of human ether-à-go-go-related gene (hERG) potassium channel (Q12809 whole entry, looked up): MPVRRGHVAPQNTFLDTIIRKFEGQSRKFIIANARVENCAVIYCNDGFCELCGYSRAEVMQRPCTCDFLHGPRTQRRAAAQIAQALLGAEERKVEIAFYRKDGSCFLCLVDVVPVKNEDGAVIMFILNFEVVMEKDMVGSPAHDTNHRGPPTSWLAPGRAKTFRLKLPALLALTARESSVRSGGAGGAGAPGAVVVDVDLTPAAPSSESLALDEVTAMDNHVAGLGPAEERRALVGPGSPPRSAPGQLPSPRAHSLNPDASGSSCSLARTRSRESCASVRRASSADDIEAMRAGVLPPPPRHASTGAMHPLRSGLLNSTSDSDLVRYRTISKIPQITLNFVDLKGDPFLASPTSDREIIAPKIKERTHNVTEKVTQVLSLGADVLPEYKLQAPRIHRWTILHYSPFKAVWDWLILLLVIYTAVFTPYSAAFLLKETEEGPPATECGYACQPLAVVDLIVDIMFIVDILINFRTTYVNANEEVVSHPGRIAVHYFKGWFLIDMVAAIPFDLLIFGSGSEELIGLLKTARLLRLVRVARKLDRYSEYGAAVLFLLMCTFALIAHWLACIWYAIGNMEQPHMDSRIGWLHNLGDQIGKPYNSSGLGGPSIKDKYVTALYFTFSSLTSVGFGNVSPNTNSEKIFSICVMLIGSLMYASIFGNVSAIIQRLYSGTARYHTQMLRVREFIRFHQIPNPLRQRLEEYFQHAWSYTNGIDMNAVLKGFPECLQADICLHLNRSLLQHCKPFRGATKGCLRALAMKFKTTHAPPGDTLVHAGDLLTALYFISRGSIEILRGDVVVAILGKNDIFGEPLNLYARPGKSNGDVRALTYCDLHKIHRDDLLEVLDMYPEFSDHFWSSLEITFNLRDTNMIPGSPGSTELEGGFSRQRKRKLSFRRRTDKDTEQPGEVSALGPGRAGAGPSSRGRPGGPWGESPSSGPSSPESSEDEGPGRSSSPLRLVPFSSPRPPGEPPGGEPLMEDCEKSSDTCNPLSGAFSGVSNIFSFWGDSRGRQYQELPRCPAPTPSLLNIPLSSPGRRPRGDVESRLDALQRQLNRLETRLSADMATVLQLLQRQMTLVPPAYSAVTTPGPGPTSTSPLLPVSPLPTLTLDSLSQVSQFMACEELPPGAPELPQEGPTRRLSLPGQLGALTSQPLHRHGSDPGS

Going from C=CCn1c(SCCCc2ccccc2)nc2c1c(=O)[nH]c(=O)n2C to O=C(CCN1C(=O)S/C(=C\c2ccccc2)C1=O)NCCCn1ccnc1, the “hERG current change (%, negative = inhibition) at 10uM” value falls from -26.1% to -38.4%.

Going from COc1ccc(OC)c(NS(=O)(=O)c2ccc(-c3coc(C)n3)cc2)c1 to COc1ccc(C(=O)Nc2ccc(S(=O)(=O)Nc3nccnc3OC)cc2)cc1, the “hERG current change (%, negative = inhibition) at 10uM” value rises from 0.503% to 8.73%.

Compared with COc1cccc(NC(=O)N2CCCC2C(=O)NC2CC2)c1 (stereo not shown), COc1cccc(C(=O)N2CCC(N3CC(C)OC(C)C3)CC2)c1.O=C(O)C(=O)O (stereo not shown) is higher in “hERG current change (%, negative = inhibition) at 10uM” value: 3.61% for the first, 14.4% for the second.

First: COc1ccc(-c2[nH]ncc2CN(C)Cc2cnccn2)c(OC)c1
Second: COc1ccc(C2(C)NC(=O)N(CC(=O)Nc3ccc(C)cc3Br)C2=O)cc1OC (stereo not shown)
The “hERG current change (%, negative = inhibition) at 10uM” value of the first is higher: 14% for the first, 1.02% for the second.

Compared with O=C(O)c1cc2n(n1)C(C(F)(F)F)CC(c1ccco1)N2 (stereo not shown), COc1cc(S(=O)(=O)N2CCN(C(=O)c3ccco3)CC2)c(OC)cc1C is lower in “hERG current change (%, negative = inhibition) at 10uM” value: 22.2% for the first, 6.03% for the second.

Compared with O=S(=O)(NC1CCCCC1N1CCN(c2ccc(F)cc2)CC1)c1ccccc1 (stereo not shown), CCC1CCC(N2CCN(c3ccc(F)cc3)CC2)CC1 (stereo not shown) is lower in “hERG current change (%, negative = inhibition) at 10uM” value: -7.05% for the first, -52.1% for the second.

Compared with O=C(CCCN1C(=O)c2ccccc2C1=O)NCCCn1ccnc1, O=C(CCCN1C(=O)/C(=C/c2ccccc2)SC1=S)NCCCn1ccnc1 is lower in “hERG current change (%, negative = inhibition) at 10uM” value: 13.4% for the first, -59.9% for the second.

First: O=C(CCN1C(=O)/C(=C/c2ccc(Cl)cc2)SC1=S)NCCCn1ccnc1
Second: O=C(CCN1C(=O)/C(=C/c2ccc(F)cc2)SC1=S)NCCCn1ccnc1
The “hERG current change (%, negative = inhibition) at 10uM” value of the first is higher: -23.4% for the first, -63.6% for the second.

Compared with COc1ccc(/C=C2\SC(=S)N(CCC(=O)NCCCn3ccnc3)C2=O)cc1, O=C(CCCN1C(=O)/C(=C/c2ccc(F)cc2)SC1=S)NCCCn1ccnc1 is lower in “hERG current change (%, negative = inhibition) at 10uM” value: -28.5% for the first, -71% for the second.

First: COc1ccccc1/C=C1\SC(=S)N(CCC(=O)NCCCn2ccnc2)C1=O
Second: O=C(CCN1C(=O)/C(=C/c2ccccc2F)SC1=S)NCCCn1ccnc1
The “hERG current change (%, negative = inhibition) at 10uM” value of the first is lower: -44.7% for the first, -38.1% for the second.

Going from CN(C)c1ccc(CNc2ncc(Br)cc2Br)cc1 to CCC(C)N(CC(=O)NCc1ccc(OC)cc1)C(=O)c1csnn1 (stereo not shown), the “hERG current change (%, negative = inhibition) at 10uM” value falls from -3.62% to -18.3%.

First: Cc1ccccc1NC(=O)c1ccc(-n2cncn2)nc1
Second: Cc1ccc(CN2CCC(n3nccc3NC(=O)c3ccccc3C)CC2)o1
The “hERG current change (%, negative = inhibition) at 10uM” value of the first is higher: -14.1% for the first, -25.9% for the second.

First: Cc1nn(C)c(C)c1S(=O)(=O)N(CC(=O)Nc1ccc2c(c1)OCO2)c1ccc(C(C)C)cc1
Second: O=C(COC(=O)c1cc(S(=O)(=O)N2CCCC2)ccc1O)Nc1ccc(SC(F)F)cc1
The “hERG current change (%, negative = inhibition) at 10uM” value of the first is higher: 7.38% for the first, -57.5% for the second.

Compared with CC(C)C(OC(=O)c1nsc(Cl)c1Cl)C(=O)NC1CCCCC1 (stereo not shown), O=C(COC(=O)c1ccccc1O)Nc1ccc(S(=O)(=O)N2CCCCC2)cc1 is higher in “hERG current change (%, negative = inhibition) at 10uM” value: -17.7% for the first, 3.29% for the second.

Compared with Cc1oc2nc(SCCCC(=O)NCCCO)nc(N)c2c1C, CCCCCCCCCC(=O)N/N=C(\C)c1cccnc1 is lower in “hERG current change (%, negative = inhibition) at 10uM” value: 9.44% for the first, 9.29% for the second.

First: COc1ccccc1C(=O)Nc1ccnn1C1CCN(CC2CC=CCC2)CC1 (stereo not shown)
Second: Cc1ccccc1C(=O)Nc1ccnn1C1CCN(CC2CC=CCC2)CC1 (stereo not shown)
The “hERG current change (%, negative = inhibition) at 10uM” value of the first is lower: -82.3% for the first, -72.6% for the second.

Going from Cc1ccccc1C(=O)Nc1ccnn1C1CCN(Cc2ccc(CO)o2)CC1 to O=C(Nc1ccnn1C1CCN(CC2CC=CCC2)CC1)c1ccccc1Cl (stereo not shown), the “hERG current change (%, negative = inhibition) at 10uM” value falls from -1.16% to -70.7%.

First: COc1ccc(C(=O)Nc2ccnn2C2CCN(CC3CC=CCC3)CC2)cc1 (stereo not shown)
Second: COc1ccc(N2CCN(C(=S)NCc3ccccc3)CC2)cc1
The “hERG current change (%, negative = inhibition) at 10uM” value of the first is lower: -37.4% for the first, 15.3% for the second.

First: Cl.NCC(c1ccccc1)(c1ccccc1)c1ccccc1
Second: O=S(=O)(O/N=C1\CCCc2ccccc21)c1ccccc1
The “hERG current change (%, negative = inhibition) at 10uM” value of the first is lower: -15.5% for the first, 7.59% for the second.

First: O=C(COc1ccccc1)NCC(=O)N/N=C/c1ccc(Br)cc1
Second: CCOc1ccccc1C(=O)OCC(=O)Nc1ccc(OC(F)F)cc1
The “hERG current change (%, negative = inhibition) at 10uM” value of the first is higher: -14.6% for the first, -54% for the second.

First: COc1ccc(C(C)=O)c2c1OCCO2
Second: COc1ccccc1Nc1nc(C)cc(=O)[nH]1
The “hERG current change (%, negative = inhibition) at 10uM” value of the first is higher: -3.35% for the first, -7.91% for the second.

Going from CCC1CCC(N2CCN(c3ccc([N+](=O)[O-])cc3)CC2)CC1 (stereo not shown) to CC1CCC(N2CCN(c3ccc([N+](=O)[O-])cc3)CC2)CC1 (stereo not shown), the “hERG current change (%, negative = inhibition) at 10uM” value rises from -79.8% to -74.8%.

First: O=[N+]([O-])c1ccc(N2CCN(c3ccc(F)cc3)CC2)cc1
Second: O=[N+]([O-])c1ccc(N2CCN(c3ccccc3)CC2)cc1
The “hERG current change (%, negative = inhibition) at 10uM” value of the first is lower: -17.9% for the first, 4.77% for the second.

Going from O=[N+]([O-])c1ccc(N2CCSCC2)cc1 to CCCN1CCC(N2CCN(c3ccc([N+](=O)[O-])cc3)CC2)CC1, the “hERG current change (%, negative = inhibition) at 10uM” value falls from -10.4% to -74.3%.

Going from CCN1CCC(N2CCN(c3ccc(Cl)cc3)CC2)CC1 to CCN1CCC(N2CCN(c3ccc(F)cc3)CC2)CC1, the “hERG current change (%, negative = inhibition) at 10uM” value rises from -18.8% to -5.34%.

Going from CCC1CCC(N2CCN(c3cccc(OC)c3)CC2)CC1 (stereo not shown) to CCC1CCC(N2CCN(c3ccccc3F)CC2)CC1 (stereo not shown), the “hERG current change (%, negative = inhibition) at 10uM” value rises from -33.7% to -22.2%.

Going from CCS(=O)(=O)N1CCC(N2CCN(c3ccccc3)CC2)CC1 to O=C(COC(=O)c1cc(S(=O)(=O)N2CCCC2)ccc1O)Nc1ccc(S(=O)(=O)N2CCOCC2)cc1, the “hERG current change (%, negative = inhibition) at 10uM” value rises from -10.9% to 23.6%.

Compared with COCCNC(=S)N/N=C/c1c2ccccc2cc2ccccc12, COc1ccccc1NC(=O)COC(=O)c1ccccc1OCC(=O)Nc1ccc(SC(F)F)cc1 is lower in “hERG current change (%, negative = inhibition) at 10uM” value: 15.5% for the first, 1.67% for the second.

First: CCOC(=O)C(CC(=O)O)NCc1ccco1 (stereo not shown)
Second: CN(C)C(=O)COC(=O)c1ccccc1OCC(=O)Nc1ccc(SC(F)F)cc1
The “hERG current change (%, negative = inhibition) at 10uM” value of the first is higher: 17.4% for the first, -51.8% for the second.

Going from COc1cc(C(=O)OCC(=O)Nc2ccc(C)cc2)cc(OC)c1OC to COc1cc(C(=O)OCC(=O)Nc2ccc(SC(F)F)cc2)cc(OC)c1OC, the “hERG current change (%, negative = inhibition) at 10uM” value falls from 28.7% to -55.7%.

Going from CCOc1cc(C(=O)OCC(=O)Nc2ccc(SC(F)F)cc2)cc(OCC)c1OCC to COc1ccccc1C(=O)COC(=O)c1ccccc1OCC(=O)Nc1ccc(SC(F)F)cc1, the “hERG current change (%, negative = inhibition) at 10uM” value rises from 4.57% to 12.6%.

Compared with O=C(COC(=O)c1ccccc1O)Nc1ccc(OC(F)F)cc1, COc1ccccc1C(=O)OCC(=O)Nc1ccc(OC(F)F)cc1 is lower in “hERG current change (%, negative = inhibition) at 10uM” value: 2.74% for the first, -32.2% for the second.

Reference: PMC4336329 (PLoS ONE, 2015)
